Results on 33 molecules are retold here after the supplement of paper PMC3414501.

Where a name gives a salt, the structure may show the parent alone.

The first assay deals with S. cerevisiae NKY1551 his4x/his4B, sporulating. Kind of assay: HIS4 meiotic recombination assay sensitivity score (z-score vs DMSO controls); higher = stronger inhibition of sporulation/recombination, active = hit call of the paper. Conditions: stock concentration (mM, diluted 1:100): 7.3;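 active = HIS4 sensitivity z-score above 5 vs DMSO controls; inactive = score 5 or below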. Here is the method:
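NIH Clinical Collection compounds were added 1:100 from stock (about 100 µM final) to S. cerevisiae. Growth: average doubling time (AvgG) over 24 h of BY4741 (wild-type) or AD1-9 (drug-efflux-pump deficient) in rich media. HIS4: the his4x/his4B heteroallelic recombination reporter strain (SK1) was sporulated 5 h with compound at 30°C, then colony density was read on -his plates after 48 h. Sensitivity score = (compound − mean of 8 DMSO controls)/SD of DMSO controls. Hit cutoffs are >2 for growth and >5 for sporulation.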
In the case of `CN1[C@@H]2CC(OC(=O)[C@H](CO)c3ccccc3)C[C@H]1[C@@H]1O[C@@H]12` (stereo partly drawn), the “HIS4 meiotic recombination assay sensitivity score” value is -0.64 (inactive).

Staying with this assay, now noted: stock concentration (mM, diluted 1:100): 8.6.
Turning to `CCOC(=O)C1(c2ccccc2)CCN(CCC(C#N)(c2ccccc2)c2ccccc2)CC1` [Diphenoxylate], the “HIS4 meiotic recombination assay sensitivity score” value is 0.41 (inactive).

The assay is the same for the next values; noted with them: stock concentration (mM, diluted 1:100): 8.7.
`CC(NC(C)(C)C)C(=O)c1cccc(Cl)c1` (stereo not drawn) [Bupropion hydrochloride]: the “HIS4 meiotic recombination assay sensitivity score” value is 1.07 (inactive).

The assay is the same for the next values; noted with them: stock concentration (mM, diluted 1:100): 9.7.
Take `CN1CCC(c2ccc(F)cc2)C(COc2ccc3c(c2)OCO3)C1` (stereo not drawn) [Methyl paroxetine]: the “HIS4 meiotic recombination assay sensitivity score” value is 10.7 (active).

The same assay, now with this note: stock concentration (mM, diluted 1:100): 9.8.
As for `CN1CC[C@]2(c3cccc(O)c3)Cc3nc4ccccc4cc3C[C@H]2C1`, the “HIS4 meiotic recombination assay sensitivity score” value is 0.28 (inactive).

Staying with this assay, now noted: stock concentration (mM, diluted 1:100): 10.
Regarding `C[N+]1(C)CCN(c2ccccc2)CC1` [Dimethylphenylpiperazinium Iodide], the “HIS4 meiotic recombination assay sensitivity score” value is -0.3 (inactive).

Take `NCCc1ccccn1` [2-(2-aminoethyl)pyridine]: the “HIS4 meiotic recombination assay sensitivity score” value was -0.1 (inactive).

As for `CNCC(O)c1ccc(O)cc1` (stereo not drawn) [Synephrine], the “HIS4 meiotic recombination assay sensitivity score” value is -1.28 (inactive).

Take `COc1ccc2[nH]cc(CCN)c2c1` [5-Methoxytryptamine]: the “HIS4 meiotic recombination assay sensitivity score” value is -1.35 (inactive).

In the case of `NC1=NC(=O)C(c2ccccc2)O1` (stereo not drawn) [Pemoline], the “HIS4 meiotic recombination assay sensitivity score” value is -0.78 (inactive).

Turning to `CN=C1CN(O)C(c2ccccc2)=c2cc(Cl)ccc2=N1` [Chlordiazepoxide], the “HIS4 meiotic recombination assay sensitivity score” value was -1.07 (inactive).

On to `c1cncc([C@@H]2CCCN2)c1` [Nornicotine], for which the “HIS4 meiotic recombination assay sensitivity score” value was -1.18 (inactive).

Take `CC(C)[C@]12O[C@H]1[C@@H]1O[C@]13[C@]1(O[C@H]1C[C@H]1C4=C(CC[C@@]13C)C(=O)OC4)[C@@H]2O` [Triptolide]: the “HIS4 meiotic recombination assay sensitivity score” value is 0.28 (inactive).

Regarding `C[C@]12CCC(=O)C=C1CC[C@@H]1[C@@H]2CC[C@@]2(C)[C@H]1CC[C@]2(C)O` [Methyltestosterone], the “HIS4 meiotic recombination assay sensitivity score” value is 2.7 (inactive).

For the molecule `C=C1C[C@@H]2[C@H](CC[C@]3(C)C(=O)CC[C@@H]23)[C@@]2(C)C=CC(=O)C=C12` [Exemestane], the “HIS4 meiotic recombination assay sensitivity score” value is 3.99 (inactive).

As for `COC(=O)N1CCN(C(=O)Cc2ccc(Cl)c(Cl)c2)C(CN2CCCC2)C1` (stereo not drawn), the “HIS4 meiotic recombination assay sensitivity score” value was -0.89 (inactive).

Take `Oc1cc2c(cc1O)[C@H]1c3ccccc3CN[C@@H]1CC2`: the “HIS4 meiotic recombination assay sensitivity score” value was 2.29 (inactive).

For `CC[C@]1(O)CC[C@H]2[C@@H]3CCC4=CCCC[C@@H]4[C@H]3CC[C@@]21C` [Ethylestrenol], the “HIS4 meiotic recombination assay sensitivity score” value was 1.02 (inactive).

Regarding `O=C1Nc2ccc(Cl)cc2C(c2ccccc2Cl)=NC1O` (stereo not drawn) [Lorazepam], the “HIS4 meiotic recombination assay sensitivity score” value is 0.95 (inactive).

As for `C[C@]12CC[C@H](O)CC1=CC[C@@H]1[C@@H]2CC[C@]2(C)C(=O)CC[C@@H]12` [Dehydroepiandrosterone], the “HIS4 meiotic recombination assay sensitivity score” value was 3.07 (inactive).

On to `C#CCN(C)[C@H](C)Cc1ccccc1` [Selegiline], for which the “HIS4 meiotic recombination assay sensitivity score” value is 0.06 (inactive).

As to `CCN(C(C)=O)c1cccc(-c2ccnc3c(C#N)cnn23)c1` [Zaleplon], the “HIS4 meiotic recombination assay sensitivity score” value was -0.58 (inactive).

For `NC(=O)C[S+]([O-])C(c1ccccc1)c1ccccc1` (stereo not drawn) [Modafinil], the “HIS4 meiotic recombination assay sensitivity score” value is -0.33 (inactive).

Take `CN1C(=O)CN=C(c2ccccc2)c2cc([N+](=O)[O-])ccc21` [Nimetazepam]: the “HIS4 meiotic recombination assay sensitivity score” value was -0.26 (inactive).

Regarding `Oc1ccc2c3c1O[C@H]1c4[nH]c5ccccc5c4C[C@@]4(O)[C@@H](C2)N(CC2CC2)CC[C@]314` [Naltrindole], the “HIS4 meiotic recombination assay sensitivity score” value was -0.51 (inactive).

In the case of `CC(O)(CS(=O)(=O)c1ccc(F)cc1)C(=O)Nc1ccc(C#N)c(C(F)(F)F)c1` (stereo not drawn) [Bicalutamide], the “HIS4 meiotic recombination assay sensitivity score” value was -0.62 (inactive).

Consider `Oc1ccc2c3c1O[C@H]1[C@@H](O)CC[C@@]4(O)[C@@H](C2)N(CC2CCC2)CC[C@]314` [Nalbuphine], for which the “HIS4 meiotic recombination assay sensitivity score” value was -0.56 (inactive).

With `C[C@]12CC[C@H]3[C@@H](CCC4=CC(=O)CC[C@@H]43)[C@@H]1CC[C@@H]2O` [19-Nortestosterone], the “HIS4 meiotic recombination assay sensitivity score” value is 1.09 (inactive).

The same assay, now with this note: stock concentration (mM, diluted 1:100): 10.1.
For the molecule `C[C@]12C/C(=C/O)C(=O)C[C@@H]1CC[C@@H]1[C@@H]2CC[C@@]2(C)[C@H]1CC[C@]2(C)O` [Oxymetholone], the “HIS4 meiotic recombination assay sensitivity score” value was 8.48 (active).

On to `C[C@]12CC[C@H](O)CC1=CC[C@@H]1[C@@H]2CC[C@@]2(C)[C@H]1CC[C@]2(C)O` [Methylandrostenediol], for which the “HIS4 meiotic recombination assay sensitivity score” value is -1.02 (inactive).

`NC(=O)OCCCc1ccccc1` [Phenprobamate]: the “HIS4 meiotic recombination assay sensitivity score” value is 0.5 (inactive).

Regarding `COc1ccc2[nH]cc(C3=CCNCC3)c2c1`, the “HIS4 meiotic recombination assay sensitivity score” value is 3.92 (inactive).

On to `C[N+]1(CCC(C(N)=O)(c2ccccc2)c2ccccc2)CCCCC1` [Fenpiverinium bromide], for which the “HIS4 meiotic recombination assay sensitivity score” value was -1.06 (inactive).
